Screening data as filed in PubChem BioAssay.
Most compounds without a hit are left out; they make up all but 7.6% or so of the library.
M1 antag: antagonists of rat M1 muscarinic receptor; CHO-M1 cells, Fluo-4 calcium, ACh EC80 antagonist mode; stronger effect = lower value; B-score at 10 µM; 64,000 compounds, 3.4% hits;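 active = calcium fluorescence response, raw or row-and-column corrected B-score, differing from the plate sample mean either way at a set confidence level, mostly lower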
Cav32 inh: Cav3.2 calcium influx blockers – cell-based, Fluo-4 calcium fluorescence, FDSS, MLSMR library, primary screen. Voltage-dependent T-type calcium channel subunit alpha-1H (Homo sapiens), O95180. Cav3.2-expressing cells; stronger effect = lower value. B-score at 10 µM. 100,000 compounds, 4% hits. AID 449739, 2010;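 active = single-dose well whose peak fluorescence ratio is a statistical outlier from its plate by either plate-standardised score or position-corrected B-score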
M1 agonist: M1 muscarinic receptor agonists, primary screen, CHO-M1 cells, Fluo-4 calcium, agonist mode | 64,000 compounds, 3% hits | Fluo-4 calcium fluorescence; stronger effect = higher value | B-score at 10 µM;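 active = fluorescence rise, raw or as B-score row- and column-corrected plate score, outside the 99.7% band of its plate's samples, either direction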
PLAP act: PLAP enzyme activators, biochemical, luminescence, HTS | activation fold at 20 µM | AID 696, 2007 | 96,000 compounds, 1.2% hits | purified PLAP enzyme, luminescent substrate read-out; stronger effect = higher value; in the data active = activation fold above about 2
Target sequence (P05187 whole entry, looked up): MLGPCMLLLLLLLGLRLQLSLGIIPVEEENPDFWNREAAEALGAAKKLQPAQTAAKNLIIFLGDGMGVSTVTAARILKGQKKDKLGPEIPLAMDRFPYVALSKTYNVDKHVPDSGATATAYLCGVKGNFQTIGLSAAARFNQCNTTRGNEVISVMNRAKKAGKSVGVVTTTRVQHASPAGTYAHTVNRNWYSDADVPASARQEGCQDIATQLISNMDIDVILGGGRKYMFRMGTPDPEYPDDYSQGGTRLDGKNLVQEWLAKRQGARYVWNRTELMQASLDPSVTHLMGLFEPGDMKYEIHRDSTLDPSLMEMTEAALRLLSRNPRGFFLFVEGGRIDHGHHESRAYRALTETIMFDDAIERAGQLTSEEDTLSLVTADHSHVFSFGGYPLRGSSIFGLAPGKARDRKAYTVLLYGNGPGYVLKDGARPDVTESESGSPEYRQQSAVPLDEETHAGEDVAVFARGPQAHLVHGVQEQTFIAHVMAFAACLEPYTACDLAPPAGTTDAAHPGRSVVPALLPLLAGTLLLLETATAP
* = called active by the depositor; · = no result given.

SMILES	M1 antag	Cav32 inh	M1 agonist	PLAP act
CCCC(=O)N1CCN(c2ccc(NC(=O)c3ccc(OCC)c([N+](=O)[O-])c3)cc2)CC1	·	·	·	0.9
COc1ccc(C(=O)OCC(=O)Nc2cc(C)on2)cc1S(=O)(=O)N1CCOCC1	·	0.558	·	1
COc1ccc(OC)c(NC(=O)CSc2nnc(Cn3c(=O)sc4ccccc43)n2C)c1	0.278	0.299	-0.308	·
CC1CCN(CCCn2c(=S)[nH]c3ccc(N4CCOCC4)cc3c2=O)CC1	-0.389	-4.66*	-0.0916	1.3
O=C(CSc1nnnn1-c1ccc(Cl)cc1)N1CCc2ccccc2C1	0.268	-0.485	1.61	0.6
OC(CN1C2=NCCN2c2ccccc21)c1ccc2c(c1)OCO2 (centres undefined)	-0.68	0.87	-1.02	0.8
CCCCNC(=O)C1c2ccccc2C(=O)N(c2ccc(OC)cc2)C1c1ccc(OC)cc1 (centres undefined)	·	0.371	·	1.9
COCCOC(=O)C(C#N)c1nc2ccccc2nc1N1CCN(Cc2ccccc2)CC1 (centres undefined)	-2.71	-3.74	-0.329	1.6
CCN(CC)S(=O)(=O)c1ccc2c(c1)C(=NO)c1cc(S(=O)(=O)N(CC)CC)ccc1-2	·	-5.75*	·	·
COc1cccc(Nc2nc(NCC3CCCO3)c3ccccc3n2)c1 (centres undefined)	·	-5.66*	·	0.9
Cc1cc(NC(=O)CSc2nc(CCC3CCCC3)nc3ccccc23)no1	-0.636	-8.74*	-0.13	1
O=C(Nc1ccc2c(c1)OCO2)C(c1ccc(Cl)cc1)N1CCC2(CC1)OCCO2 (centres undefined)	-0.064	-6.7*	0.253	1.3
COc1ccc(OC)c(Nc2cc(-c3ccccc3)nc(N)n2)c1	0.212	-4.47*	-0.0276	1.5
CN1CC(=O)N/C1=N\C(=O)Nc1ccc2c(c1)N(C)C(=O)CS2	-0.79	-0.77	-0.057	2.8*
CN(c1ccccc1)S(=O)(=O)c1ccc(NC(=O)c2ccc(-c3ccccc3)cc2)cc1	·	-1.83	·	0.8
O=C(CN1CCN(c2ccccc2)CC1)Nc1ccc(Oc2ccccc2)cc1	·	-1.68	·	0.9
Cc1ccc(Cn2c(=N)c(C(=O)NCc3ccco3)cc3c(=O)n4ccccc4nc32)cc1	-2.27	·	-1.19	·
CC(C)Nc1nc(NC(C)C)nc(N(C)C#N)n1	-0.114	-0.812	0.863	0.9
CCC(=O)Nc1nc(=S)ss1	·	-0.404	·	1.4
O=C(NC1CCCc2ccccc21)c1cccc(S(=O)(=O)N2CCN(c3ccccc3)CC2)c1 (centres undefined)	·	-10.3*	·	1.5
O=C(Cc1cccc2ccccc12)NNC(=O)Nc1cccc(Cl)c1	·	-7.89*	·	1.1
CCCSc1n[nH]c(NC(C)=O)n1	-0.0364	-0.423	0.495	1
CCOC(=O)c1ccc(CSc2ncn[nH]2)o1	0.589	-0.271	0.641	0.9
COc1ccc(N(CC(=O)Nc2cccc(C(F)(F)F)c2)S(C)(=O)=O)cc1	·	-3.32*	·	·
Cc1cc2oc(=O)cc(CSc3nc(N)cc(N)n3)c2cc1C(C)C	·	0.959	·	1.1
SMILES	M1 antag	Cav32 inh	M1 agonist	PLAP act
COCc1[nH][nH]c(=O)c1C=Nc1ccc(Cl)cc1	·	0.439	·	1.7
CC[C@@]1(O)C(=O)OCc2c1cc1n(c2=O)Cc2cc3c(CN(C)C)c(O)ccc3nc2-1	·	-6.28*	·	·
CCCn1c(SCC(=O)N2c3ccc(F)cc3CCC2C)nnc1-c1ccccn1 (centres undefined)	·	-1.22	·	·
O=C(CN1CCN(c2ncc(C(F)(F)F)cc2Cl)CC1)N1CCN(c2ncc(C(F)(F)F)cc2Cl)CC1	·	-3.16*	·	1.7
O=C(NNC(=S)NC(=O)C12CC3CC(CC(C3)C1)C2)c1ccncc1	·	-4.25*	·	1.9
CC(Sc1nc(NCc2ccccc2)nc(N(C)C)n1)C(=O)Nc1ccccc1 (centres undefined)	·	-3.4*	·	1
O=C(Nc1ccccc1)C(O)C(O)C(=O)Nc1ccccc1 (centres undefined)	·	1.51	·	·
O=c1[nH]c(=O)n(Cc2ccccc2)c2c1CCC2	-0.0368	0.0723	0.0202	1
Cc1cccc(C)c1OCCSc1n[nH]c(N)n1	·	0.0116	·	2*
CCN(c1ccccc1)S(=O)(=O)c1ccc(NCC2COc3ccccc3O2)nc1 (centres undefined)	-0.957	-4.8*	0.192	0.9
CC(C)(C)c1cc(C(F)(F)F)nc(SCCCNC(=O)c2ccco2)n1	0.508	-4.63*	0.73	1.5
CSc1nc2n(n1)C(c1ccccn1)C1=C(CC(C)(C)CC1=O)N2 (centres undefined)	·	-0.00598	·	0.9
CCOC(=O)N1CCN(C(=O)c2ccc(Cn3c(=S)[nH]c4cc5c(cc4c3=O)OCO5)cc2)CC1	-0.14	-2.27	1.42	·
O=C(c1nc2n(n1)C(c1ccc(Cl)cc1)C=C(c1ccccc1)N2)N1CCOCC1 (centres undefined)	0.0328	·	46.4*	1.6
CC1CCN(C(=O)CSc2ccc3nnc(-c4ccccc4)n3n2)CC1	1.83	·	-0.233	·
Fc1ccccc1OCCSc1nnnn1-c1ccccc1	·	-3.11	·	0.8
Cc1ccccc1Nc1nnc(SCC(=O)NC(=O)NCc2ccco2)s1	0.368	·	0.411	1.1
Cc1ccc(C(=O)c2coc3c2C(=O)C(=O)c2ccccc2-3)cc1	·	-2.85	·	0.9
O=C(Nc1ccc(Cl)cc1)C1=Cc2cc(Cl)ccc2OC1	·	0.579	·	0.9
CCOC(=O)N1CCN(C(=O)c2oc3ccc(S(=O)(=O)N4CCOCC4)cc3c2C)CC1	-0.274	0.855	0.171	1.5
CCCN(CC1CC1)C(=O)CSc1ncnc2sc(C)c(C)c12	·	-5.18*	·	1.1
Cc1ccc2cc(C(c3nnnn3C3CCCC3)N3CCN(c4ccc(F)cc4)CC3)c(=O)[nH]c2c1 (centres undefined)	-1.28	-5.35*	-0.638	·
CCCc1cc(-c2[nH]ncc2-c2ccc3c(c2)OCCCO3)c(O)cc1O	-1.14	-0.642	-0.727	2.6*
CCOc1ccc2nc(NC(=O)C(NS(=O)(=O)c3cccc4nsnc34)C(C)C)sc2c1 (centres undefined)	·	-1.53	·	2.4*
COC(=O)c1ccc(COC(=O)CCc2nc(-c3ccccc3)c(-c3ccccc3)o2)cc1	·	-5.22*	·	1.3
SMILES	M1 antag	Cav32 inh	M1 agonist	PLAP act
COc1ccccc1N1CCN(C(c2cccs2)c2nnnn2C2CCCC2)CC1 (centres undefined)	0.601	-1.13	0.384	1.5
CCOC(=O)CCSCC(=O)Nc1cc(C)on1	-0.275	·	-0.638	·
CCOc1ccc(-c2nnc(-c3ccc(OC)cc3)o2)cc1	·	-0.474	·	·
CN1CCN(c2ccc([N+](=O)[O-])c(-n3nc(-c4ccccc4)c4ccccc4c3=O)c2)CC1	·	0.226	·	1.2
CCC(C)NS(=O)(=O)c1ccc(S(=O)(=O)N2CCCC3(CCCCC3)C2)cc1 (centres undefined)	·	-6.35*	·	0.7
Cn1c(Sc2nc3ccccc3n2C)nc2ccccc21	-0.00654	-0.416	0.107	0.9
CC1CC(C)CN(S(=O)(=O)c2ccc(C(=O)NCCCn3ccnc3)cc2)C1 (centres undefined)	-0.735	0.592	0.237	1
O=C(CSc1nccn1Cc1ccccc1)Nc1nccs1	1.1	-0.619	-0.096	1.1
CCCN1C(=O)C(O)(CC(=O)c2ccc3c(c2)OCCO3)c2ccccc21 (centres undefined)	·	0.473	·	1.2
O=c1[nH]cnc2c1cnn2Cc1ccccc1	-0.148	-0.0459	-0.949	1.1
